Test results reported in PubChem BioAssay AID1671190 (National Center for Advancing Translational Sciences (NCATS), 2021).
Screen size: about 580,000 compounds; about 6,100 (1.1%) were called active. Another 15% or so got no clear call; they are omitted. For the sample, actives were picked, then their nearest neighbours and some compounds at random. A number with no mark means an inactive call. Calls follow the shape of the dose curve; as a rule, active = well fitted inhibition curve with a large enough effect; inconclusive = small, poorly fitted or top-dose-only effect, or another doubt; inactive = no such curve, though single readings can be large or run the other way.

The compounds below were run against Polyunsaturated fatty acid lipoxygenase ALOX12 (Homo sapiens) (UniProt P18054) (assay: Primary qHTS assay for inhibitors of human arachidonate 12S-lipoxygenase (ALOX12): Round 2). Conditions: purified 12hLO, xylenol orange hydroperoxide absorbance; series mostly up to 108 µM; activity change, negative = inhibition: at the top concentration.
How it was run: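 Hydroperoxide product was detected by ferrous iron/xylenol orange as the 573 to 405 nm absorbance ratio. Arachidonic acid at 40 uM (final) was turned over for 30 min at room temperature by 150 nM human 12hLO, pH 7.0 Hepes buffer, after 15 min compound preincubation.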
% is scaled to controls: 0 for no effect and ±100 for the full control effect; potency is read from the fitted curve at half-maximal effect.

Sequence of Polyunsaturated fatty acid lipoxygenase ALOX12 (Homo sapiens) (P18054 whole entry, looked up): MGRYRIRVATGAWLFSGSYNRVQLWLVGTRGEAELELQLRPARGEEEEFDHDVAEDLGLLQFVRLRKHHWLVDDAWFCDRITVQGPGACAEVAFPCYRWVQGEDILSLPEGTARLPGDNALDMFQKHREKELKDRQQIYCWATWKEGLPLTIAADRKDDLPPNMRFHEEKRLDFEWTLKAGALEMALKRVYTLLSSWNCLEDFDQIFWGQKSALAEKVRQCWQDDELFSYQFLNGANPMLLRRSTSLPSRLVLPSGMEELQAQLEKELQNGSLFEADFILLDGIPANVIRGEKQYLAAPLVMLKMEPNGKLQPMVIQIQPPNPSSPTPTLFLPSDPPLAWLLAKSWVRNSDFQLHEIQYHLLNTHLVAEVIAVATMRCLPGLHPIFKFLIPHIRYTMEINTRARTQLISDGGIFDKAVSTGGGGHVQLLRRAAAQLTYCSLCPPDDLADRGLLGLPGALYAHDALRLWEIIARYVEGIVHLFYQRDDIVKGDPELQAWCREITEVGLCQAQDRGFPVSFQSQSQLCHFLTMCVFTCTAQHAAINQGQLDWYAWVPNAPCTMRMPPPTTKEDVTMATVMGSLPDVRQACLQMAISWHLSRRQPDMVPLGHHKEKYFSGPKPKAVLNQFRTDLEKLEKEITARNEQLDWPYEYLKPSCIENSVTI

Compound	activity change, negative = inhibition	Potency
COc1ccc(C(=O)N(Cc2ccccc2)c2ccc(C)cc2)cc1S(=O)(=O)N1CCOCC1	1.7%	
COc1cccc(CN2C[C@@H](F)[C@@H](OCc3nc4ccccc4n3C)C2)n1	100% [at 176 µM]	
CN(C(=O)CN1CCN(c2cc(-c3ccc(OCc4ccccc4)cc3)ncn2)CC1)c1ccccc1		10 µM (active)
CCn1ncc(N2CCC(NC(=O)c3ccc(OC(C)C)cc3)CC2)cc1=O	42.2%	
Cc1ccc(NC(=O)C2Cc3ccccc3O2)cc1S(N)(=O)=O (stereo unspecified)	26.3%	
COC(=O)[C@H](Cc1ccc(OC)cc1)NC(=O)[C@H]1CN(C(=O)c2ccc(N(C)C)cc2)CCN1S(=O)(=O)c1ccccc1	6.47%	
Cc1ccccc1CNC(=O)c1cc(-c2ccncc2)nc2ccccc12	-19.4%	
Cc1ccc(C)c(OCc2ccc(-c3nc(C#N)c(NC(C)C)o3)o2)c1	-14.7%	
COc1ccc(-c2nnc(SC(=O)N3c4ccccc4Sc4ccccc43)o2)cc1		8.91 µM (active)
COc1cc(C(=O)Nc2ccc(C(=O)O)cc2)c2ccccc2n1	-3.94%	
CCCCc1cc(C[C@H]2CNCC[C@H]2CC(=O)N(CC)CC)no1	15.8% [at 176 µM]	
Cc1ccccc1C(=O)NCCN=C1NS(=O)(=O)c2ccccc21	9.19%	
Oc1ccc(O)c([S+]2CCCC(C3CCCCC3)C2)c1 (stereo unspecified)		17.8 µM (active)
CNC(=O)C(C)(C)N1CCC[C@H]1C(=O)N(C)Cc1ccccc1	-3.65% [at 176 µM]	
O=CN1CCN(C(=O)CCC(=O)O)CC1	1.54%	
Cc1scc(C(=O)NNC(=S)NCC(C)C)c1C	-23.5%	
COc1ccc(C(=O)CSc2nnc(NC(=O)C3CC(=O)N(c4cccc(OC)c4)C3)s2)cc1 (stereo unspecified)	8.34%	
O=C(COC(=O)c1cccc(NS(=O)(=O)c2ccccc2)c1)NCc1cccs1	1.83%	
COc1cc(/C=C/C2=CC(C)(C)NC(=S)N2)cc(OC)c1OC		44.7 µM (active)
O=C1COc2ccc(Nc3ccccc3F)nc2CN1Cc1ccccc1F	-16.2% [at 176 µM]	
COc1ccc(C)cc1Nc1nc(C)nc2c1oc1ccccc12		35.5 µM (active)

Compound	activity change, negative = inhibition	Potency
CC(C)Cn1nc(C(=O)OCC(=O)Nc2ccc(OC(F)(F)F)cc2)c2ccccc2c1=O	3.44%	
O=C(CCN1CCCCC1)Nc1ccc(F)c(F)c1	4.59%	
COc1ccc(Nc2nc3ccccc3nc2NS(=O)(=O)c2ccc(OC)cc2)cc1	30.7%	
CC(=O)c1c(SCC(=O)Nc2ccc(F)cc2)nc(=O)[nH]c1C	2.13%	
CC(C)(C)NC(=O)C(=O)NN=C1CCCCCCC1	244%	
CC(=O)C1=C(O)C(=O)N(c2ccc(Br)cc2)C1c1ccc([N+](=O)[O-])cc1 (stereo unspecified)		31.6 µM (active)
CCC1CCCCN1C(=O)Cn1c(=O)n(CCCCCC(=O)NCc2ccccc2)c(=O)c2sccc21 (stereo unspecified)	-3.5%	
Cc1ccc(NC(=O)c2oc(=O)c3ccccc3c2-c2ccccc2)c(C)c1	-8.51%	
O=C1Cc2cc(-c3csc(Nc4ccc(F)cc4)n3)ccc2N1	-8.91%	
Cc1ccc(CSc2nsc(C)c2C#N)cc1	0%	
CC(C)(C)OC(=O)C(C#N)c1cnccn1 (stereo unspecified)	0.566%	
CCOc1ccc(CNS(=O)(=O)c2ccc(-c3ccc(=O)[nH]n3)o2)cc1	1.93%	
Cc1sc2ncnc(Sc3nnc(-c4ccccc4F)n3C)c2c1C	3.83%	
COc1ccc(NC(C)=O)cc1NC(=O)CCn1cnc2c1c(=O)n(C)c(=O)n2C	2.56%	
COc1ccccc1CCNS(=O)(=O)c1ccc(N2C(=O)C(C)(C)CS2(=O)=O)cc1	-48.1%	
COCCn1c(SCc2cccc(Br)c2)nnc1-c1ccccc1	0.725%	
O=C(NN=Cc1ccco1)C(=O)Nc1ccc(Cl)c([N+](=O)[O-])c1	20.7%	
CC(C)C(=O)Nc1ccc(-c2nc3ccccc3o2)cc1	-38.4%	
CCCCCCCCCC(=O)NN=C1CCCCCCCCCCC1	20.9%	
Cc1cccc(-c2nc3cnccn3c2NCCC(=O)N2CCCCCC2)c1	-13.1%	
COc1ccc(C(O)(C2CCCCC2)C(CN2CCCC2)c2ccccc2)cc1 (stereo unspecified)	0%	

Compound	activity change, negative = inhibition	Potency
O=C(c1n[nH]c2c1CCCC2)N1CCC2(CC1)NC(=O)N(c1ccc(F)cc1)N2		1.41 µM (active)
C=CCNC(=O)N1CC[C@H]2CC(=O)N(c3ccccc3)CC[C@H]2C1	0.74% [at 176 µM]	
Cc1nc2cc(NC(=O)C3CC(=O)N(CC4CC4)C3)ccc2o1 (stereo unspecified)	0.248%	
Fc1ccccc1-c1n[nH]c2c1CN(Cc1cccc3c1OCO3)CC2	-12.2%	
Cc1[nH]c2ccccc2c1C(=O)C(=O)NC(C)CCc1ccccc1 (stereo unspecified)	-38.1%	
Cc1nn2c(c1-c1ccnn1C(C)C)N(CC1CCOCC1)CCC2		12.6 µM (active)
CCNC(=S)NC1CC(C)(C)NC(C)(C)C1	-3.31%	
CCOC(=O)C1Cn2c(nc3c(c2=O)C(C)(CC)Cc2ccccc2-3)S1 (stereo unspecified)	0%	
NC(=O)CN1C(=O)C(O)(CC(=O)c2ccc3c(c2)OCO3)c2ccccc21 (stereo unspecified)	-0.761%	
COc1ccc(-c2nn(-c3ccccc3)cc2/C=C\C(=O)Nc2ccc(C(=O)O)cc2)cc1		39.8 µM (active)
N#Cc1ccccc1Sc1ccccc1C(=O)Nc1ccc2c(c1)CCC2		20 µM (active)
CCc1nc2nc3c(cn2n1)C(=O)CC(c1ccc(Cl)cc1)C3 (stereo unspecified)	-5.2%	
NC1=C([N+](=O)[O-])C(c2ccccc2)C2=C(CCCC2=O)O1 (stereo unspecified)	10.4%	
COc1ccccc1CNC(=O)c1cc(-c2cc(Cl)ccc2C)n[nH]1	4.1%	
COc1cccc(C2/C(=C(/O)c3ccc(F)cc3)C(=O)C(=O)N2CCN(C)C)c1 (stereo unspecified)	22.4%	
CCOc1ccc(C(=O)NC(=S)Nc2ccc(N3CCOCC3)c(Cl)c2)cc1[N+](=O)[O-]		14.1 µM (active)
CC(C)CCC(=O)Nc1cc(S(=O)(=O)N2CCOCC2)ccc1N1CCCC1	-1.02%	
COCCn1c(=O)c2c(nc(-n3nc(C)cc3C)n2Cc2ccccc2)n(C)c1=O	-1.9%	
CC(=O)Nc1cccc(C(=O)N2CCC3(CC2)NC(=O)N(c2cccc(Cl)c2)N3)c1		1.41 µM (active)
